The sample as a whole holds a higher share of hits than the screen did.
Pf apPOL inh – Pf-apPOL DNA polymerase inhibition. Recombinant Pf-apPOL, molecular beacon fluorescence, 1.5 h. inhibition, % at 10 µM. 210,000 compounds, 0.25% hits. AID 1794808
mHTT CaM bind – mHTT-calmodulin interaction abrogation; AlphaScreen His-mHTT/GST-CaM binding, luminescence; P42858; 190,000 compounds, 3.6% hits; inhibition, % at 15 µM;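 further: 0% = both proteins with DMSO and 100% = one protein alone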
An asterisk follows results filed as active; nt = no result shown. No stated cut-off is given here; in the data, active means inhibition above about 50%; inactive means the rest.

SMILES | Pf apPOL inh | mHTT CaM bind
COC(=O)c1ccc(C(=O)Nc2nnc(Cc3ccc4c(c3)OCO4)o2)cc1 | -49 | 57*
O=C(O)C1=Cc2ccccc2OC=C1 | -8 | -2
CCn1cnc2ccc(-c3noc(Cc4c[nH]c5ccccc45)n3)cc21 | -5 | 99*
COc1cccc(NC(=O)CSc2nnc3ccccn23)c1 | 4 | -8
Cc1ccc(NC(=O)N2CC3CCCN3c3ccccc32)c(C)c1 (stereo unspecified) | 0 | 67*
CSc1scc2c1C(=O)C(=CN(C)C)CC2 | 93* | nt
O=C(Nc1cccc2c1CCCC2)C(Cc1ccccc1)NS(=O)(=O)c1cccs1 (stereo unspecified) | -9 | -1
Cc1ccccc1CC(=O)N1CCCC(COc2ccc(C(=O)N3CCCC3)cc2)C1 (stereo unspecified) | -5 | 20
CCOC(=O)N1CCC2(CC1)N=C(c1cc(Cl)ccc1O)CC(c1ccccc1O)N2 (stereo unspecified) | -2 | 100*
O=C(Nc1nc2c(s1)CN(C(=O)Cc1cccs1)CC2)c1cnccn1 | 16 | 14
CC1=C(C(=O)Nc2cc(C)ccc2C)C(c2ccc(Br)cc2)NC(=O)N1 (stereo unspecified) | -2 | 1
NCc1cccc(Oc2ccccc2)c1 | -13 | -5
Cc1ccc(NS(=O)(=O)c2cc3n(c2)CCCNC3=O)cc1C | 6 | 1
Cc1cccc(-c2noc(C3CCN(CC(=O)Nc4ccc(F)c(F)c4)CC3)n2)c1 | 0 | -10
CCN1C(=O)C(C)(C(=O)Nc2ccc(OC)cc2)Oc2cccnc21 (stereo unspecified) | 0 | -6
CCOc1cc(-c2ccc(OC)c(OC)c2)cc(=O)c2c(C)oc(C)c12 | 10 | 44
O=Cc1ccccc1OCc1cccc(F)c1 | -6 | -25
Cc1ccc([N+](=O)[O-])cc1NC(=O)C1C(c2ccccc2)=C1c1ccccc1 | -14 | -1
COc1ccc2[nH]cc(CCNC(=O)C3CCc4nc(N5CCCC5)ncc4C3)c2c1 (stereo unspecified) | -8 | 23
CC(CN1CCC(C(=O)N2CCCC2)CC1)c1ccccc1 (stereo unspecified) | -7 | 3
CC(C)(C)CNC(C#N)=C(N)C#N | 13 | nt
O=C1CC(c2cccs2)CC2=C1C(c1ccc(Cl)c(Cl)c1)Nc1ccccc1N2 (stereo unspecified) | -3 | 77*
Cc1sc2ccn(C)c(=O)c2c1C(=O)N1CCCCC1 | -3 | -7
O=C(C1CCCN(Cc2ccccc2Br)C1)N1CCCCCC1 (stereo unspecified) | 3 | 2
COCCn1cc2c3c(cccc31)CN(C(=O)c1cc(Cl)ccc1OC)CC2 | 0 | 71*
SMILES | Pf apPOL inh | mHTT CaM bind
Clc1ccc(Nc2nc(Oc3ccccc3)nc(N3CCOCC3)n2)cc1 | -3 | -2
Cc1ccnc(Nc2nc(-c3sc(C)nc3C)cs2)c1 | 1 | 30
COc1ccc(C(=O)/C=C2/NC(=O)CS2)cc1 | 77* | -7
Cc1ccccc1/C=C1\C(=O)Nc2ccc(F)cc21 | -10 | 100*
N#CSC(C#N)Cc1ccccc1 (stereo unspecified) | -7 | 42
Cn1nc(-c2nc(-c3ccccc3)no2)c2c1CCN(C(=O)NCCc1ccccc1)C2 | -2 | 18
COc1cc(C(=O)Nc2cccc(NC(=O)c3ccccc3Cl)c2)ccc1[N+](=O)[O-] | -3 | 21
COc1ccc(NC(=O)c2ccc(-c3ccc(Cl)cc3)o2)cc1OC | -18 | 59*
Cc1ccc(C(=O)N=C2SCCN2C(=O)c2ccc(C)s2)s1 | 0 | 87*
COc1ccc(OC)c(NC(=O)CCN(C)Cc2ccccc2)c1 | -12 | 18
Cc1ccc(-n2cc(C3CCN(C(=O)c4ccc(C#N)cc4)CC3)cn2)cc1 | -7 | 12
OCCN(CCO)CC(O)Cn1c2ccc(Cl)cc2c2cc(Cl)ccc21 (stereo unspecified) | 0 | 100*
CCOC(=O)C(=O)NC1CCc2[nH]c3ccc(C)cc3c2C1 (stereo unspecified) | 0 | 21
COc1ccc(C2/C=C\CN(Cc3ccco3)CC(=O)N2Cc2ccc(F)cc2)cc1 (stereo unspecified) | -4 | 61*
Cc1ccc(S(=O)(=O)N=C2C=CC(=O)C=C2)cc1 | -5 | 46
CSc1cccc(NC(=O)N2CCc3c(c(COc4ccccc4)nn3C)C2)c1 | -4 | 36
CC(=O)Nc1cccc(-c2csc(Nc3ccc(C(=O)O)cc3)n2)c1 | -10 | 9
O=C(Nc1cnc(N2CCCCCC2)nc1)c1cc(F)cc(F)c1 | 2 | 3
Cn1nnc2ccc(-c3noc(-c4cccc(F)c4)n3)cc21 | -2 | -8
O=C(CCN1C(=O)C2C3C=CC(CC3)C2C1=O)Nc1cccc(F)c1 (stereo unspecified) | -2 | -3
c1ccc(Nc2nc(N3CCCCC3)nc(N3CCNCC3)n2)cc1 | 0 | 16
Cc1ccc(C(=O)Nc2cccc(-c3nc4ncccc4o3)c2)c(Cl)c1 | -2 | 53*
O=C(Nc1cccc(Cl)c1)N1CCn2cccc2C1Cc1ccccc1 (stereo unspecified) | 1 | 92*

Bioassay records (PubChem BioAssay)
